Consider 3 compounds from PubChem BioAssay (NCATS).

“And” between values parts separate entries of the source, which are not always exact repeats. Equal entries are not always repeated. Records with an inconclusive call do not appear. The source made the active and inactive calls. Unless noted, calls follow the shape of the dose curve; as a rule, active = well fitted curve in the direction sought with a large enough effect; inconclusive = small, poorly fitted or top-dose-only effect, or another doubt; inactive = no such curve, though single readings can be large; an effect the other way counts as inactive or inconclusive.

The nature of experiment [1]: Cell Viability - MRC5 (AID 434; calls by dose curve;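 also: potency is read from the fitted curve at half-maximal effect; potency reflects cytotoxicity seen as loss of intracellular ATP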). The settings on record: MRC5 lung fibroblast viability, qHTS. The procedure, abridged:
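MRC5 normal human lung fibroblasts (1500/well) were treated with compounds for 40 hr at 37 °C in complete medium, and viable cells were measured as intracellular ATP by CellTiter-Glo luminescence. AC50 came from Hill fits, normalized to DMSO and 100 uM tamoxifen.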
On the technique in general: qHTS replaces the single test concentration by a dilution series.

Experiment [2] is described as follows: Cell Viability - N2a (AID 540).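 Also: cells exposed to compound for 40 h at 37 °C; plate controls were DMSO alone for no effect and tamoxifen control for full effect; nearly all actives have a fitted effect of over 45% in size.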 The settings on record: N2a mouse neuroblastoma cell viability; at 92.2 µM (top of the series). The gist of the method:
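Luminescent ATP signal (CellTiter-Glo, 20 min at room temperature) served as the viability read-out after N2a cells were treated with compounds for 40 hours at 37 °C. Concentration-response data were fitted to the Hill equation for AC50.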

A short description of experiment [3]: Cell Viability - H-4-II-E (AID 543). Also: % is scaled to controls: 0 for no effect and ±100 for the full control effect; nearly all actives have a fitted effect of over 35% in size. The settings on record: H-4-II-E rat hepatoma viability; series mostly up to 92.2 µM. The gist of the method:
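Luminescent ATP signal (CellTiter-Glo) served as the viability read-out, with cytotoxicity seen as a concentration-dependent ATP drop. Cells were treated for 40 hours in complete medium. AC50 values derive from Hill-equation modelling.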

Experiment [4] is described as follows: Cellular Toxicity (caspase-3) Jurkat (AID 655).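 Also: cells exposed to compound for 16 h at 37 °C before reading.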 The following applies: Jurkat caspase-3 activation, luminescence, DMSO = 0%, tamoxifen = 100%; at 92.2 µM (top of the series). The gist of the method:
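5000 Jurkat cells/well; compound 16 hr, 37 °C; Caspase-Glo 3/7 added, 20 min RT; luminescence read. Norm: DMSO = 0%, tamoxifen 100 uM = 100%. AC50, Hill model.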

Experiment [5] can be described thus: Cell Viability - LYMP1-002 - Assay at 16 hr (AID 948).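 Also: 0% = DMSO alone and full effect = 92 µM tetraoctylammonium bromide.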 The settings on record: LYMP1-002 lymphoblastoid cell viability; series mostly up to 92.2 µM. The gist of the method:
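Seed 2500 LYMP1-002 cells per well in complete medium and hold 5 hr at 37 C. Add compound across a concentration series and incubate 16 hr at 37 C. Add CellTiter-Glo, wait 30 min at room temperature, read luminescence.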

A short description of experiment [6]: MultiTox-Fluor Cytotoxicity Assay - LYMP1-002 - Dead Cells (AID 960). Also: nearly all actives have a fitted effect of over 60% in size. Also: potency is read from the fitted curve at half-maximal effect. The following applies: LYMP1-002 lymphoblastoid cells, dead-cell protease fluorescence; series mostly up to 46.1 µM. The gist of the method:
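LYMP1-002 cells 2500/well; 5 hr 37 C pre-incubation; compound 16 hr 37 C; MultiTox-Fluor reagent 60 min RT; dead-cell fluor Ex/Em 485/520. Norm. to DMSO (0%) vs 15 uM tetraoctylammonium bromide (100%); Hill AC50.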

A short description of experiment [7]: MultiTox-Fluor Cytotoxicity Assay - LYMP1-003 - Dead Cells (AID 961). Also: nearly all actives have a fitted effect of over 70% in size. The following applies: LYMP1-003 lymphoblastoid cells, dead-cell protease fluorescence; series mostly up to 92.2 µM. The procedure, abridged:
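LYMP1-003 lymphoblastoid, 2500 cells/well, 5 hr settle then 16 hr cpd at 37 C; MultiTox-Fluor reagent 60 min RT; Ex/Em 485/520 dead-cell signal; norm. DMSO = 0%, 15 uM tetraoctylammonium bromide = 100%; Hill AC50.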

Experiment [8] in a line: MultiTox-Fluor Cytotoxicity Assay - LYMP1-003 - Live Cells (AID 962).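 Also: cells exposed to compound for 16 hours at 37 °C; 0% = DMSO only and full loss = 92 µM tetraoctylammonium bromide; cytotoxic hits lower the live-cell protease signal.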 The following applies: LYMP1-003 lymphoblastoid cells, MultiTox-Fluor live-cell protease fluorescence; series mostly up to 92.2 µM. The procedure, abridged:
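qHTS, 1536-well; 2500 cells/well LYMP1-003; 5 hr 37 C settle; cpd 16 hr 37 C; MultiTox-Fluor reagent 60 min RT; live-cell protease fluor. 405/510; Hill-fit AC50; tetraoctylammonium bromide pos. ctrl.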

The nature of experiment [9]: Cell Viability - LYMP1-003 - Assay at 24 hr (AID 963).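 Also: plate controls were DMSO only for no effect and tetraoctylammonium bromide positive control for full effect.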 The settings on record: LYMP1-003 lymphoblastoid cell viability; series mostly up to 92.2 µM. The gist of the method:
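Cells seeded at 2500/well, 5 hr at 37 C; compounds added; 24 hr at 37 C; CellTiter-Glo added, 30 min room temperature; luminescence read. Decrease in ATP taken as cytotoxicity, AC50 from Hill modelling.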

A short description of experiment [10]: Cell Viability - LYMP2-003 (AID 965).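 Also: cells exposed to compounds for 24 h before reading; 0% = DMSO only and full effect = 92 µM tetraoctylammonium bromide; nearly all actives have a fitted effect of over 50% in size.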 The settings on record: LYMP2-003 lymphoblastoid cell viability; series mostly up to 92.2 µM. The procedure, abridged: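 Seed 2500 lymphoblastoid cells/well; incubate 5 hr, 37 C; add compounds; incubate 24 hr, 37 C; add CellTiter-Glo, 30 min RT; read luminescence. AC50 from Hill fit.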
The target of experiment [11] is Glucocorticoid receptor (Homo sapiens) (UniProt P04150). Description: qHTS assay for small molecule agonists of glucocorticoid receptor signaling (AID 588532; active = well fitted curve in the direction sought with a large enough effect in the signal ratio, with a control signal flat; the % refers to the signal ratio;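 also: 100% = dexamethasone at 0.1 µM and 0% = DMSO only wells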). The following applies: HeLa MMTV-bla, beta-lactamase ratio, agonist, 18 h; stronger effect = higher value; percent of dexamethasone control, DMSO zero. The gist of the method: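 MMTV-bla HeLa, beta-lactamase reporter; medium with 1% charcoal/dextran-stripped FBS; cpds up to 92 uM, 18 h, 37 C; CCF4 readout 460/530 nm; Hill fit → EC50, efficacy vs 0.1 uM dexamethasone = 100%.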

Experiment [12] addresses Thyroid hormone receptor beta (Homo sapiens) (UniProt P10828). The experiment can be described thus: qHTS assay for small molecule agonists of thyroid hormone receptor beta signaling (AID 588545; calls by dose curve;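 also: 0% = DMSO only and 100% = 10 nM T3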). The following applies: TR-UAS-bla GripTite HEK 293, beta-lactamase ratio, agonist mode, 18 h, percent of T3 response, DMSO as zero; series mostly up to 76.7 µM. The procedure, abridged:
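TR-UAS-bla-GripTite HEK 293 cells in medium with 2% charcoal/dextran FBS, 0.1 mM NEAA and 1 mM sodium pyruvate were treated with titrated compounds for 18 hrs at 37 C. Beta-lactamase reporter was read with CCF4 dye (ex 405, em 460/530 nm); EC50 from Hill fits.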

A short description of experiment [13]: qHTS assay for small molecule antagonists of retinoid X receptor alpha signaling (AID 588546; active = well fitted inhibition curve with a large enough effect in the signal ratio, with a control signal flat, not every such curve was filed as active; the % refers to the signal ratio;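 also: cells stimulated with 9-cis-retinoic acid as agonist; % is scaled to controls: 0 for no effect and ±100 for the full control effect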). The following applies: HEK293T RXRa-UAS-bla, beta-lactamase ratio, antagonist mode; measured here: W530 green channel, cytotoxicity proxy. The procedure, abridged: (§1)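 Beta-lactamase reporter inhibition, read as CCF4 fluorescence ratio (ex 405, em 460/530 nm) after 2 h at RT. HEK293T UAS-bla cells, 2500/well, were stimulated with 9-cis-RA at 500 or 100 nM final alongside test compound for 18 h at 37 C.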

For experiment [14], the target named is Retinoic acid receptor RXR-alpha (Homo sapiens) (UniProt P19793). Described as above. The settings on record: HEK293T RXRa-UAS-bla, beta-lactamase ratio, antagonist mode. The procedure, abridged: as §1
The target of experiment [15] is Thyroid hormone receptor beta (Homo sapiens) (UniProt P10828). Description: qHTS assay for small molecule antagonists of thyroid hormone receptor beta signaling (AID 588547; active = well fitted inhibition curve with a large enough effect in the signal ratio, with a control signal flat, not every such curve was filed as active; the % refers to the signal ratio;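 also: cells stimulated with 0.4 nM T3 agonist during compound exposure; % is scaled to controls: 0 for no effect and ±100 for the full control effect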). The following applies: TR-UAS-bla HEK293, beta-lactamase ratio, antagonist mode, 18 h. The procedure, abridged:
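TR-UAS-bla GripTite HEK293 cells in 2% charcoal/dextran FBS medium were preincubated 4 h at 37 C, given compound (0.59 nM to 92 uM) plus 0.4 nM T3 (final) for 18 h, then CCF4 for 2 h at RT; Hill fit gave IC50.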

The nature of experiment [16]: qHTS assay for small molecule agonists of the antioxidant response element (ARE) signaling pathway (AID 651741; active = well fitted activation curve with a large enough effect in the signal ratio; the % refers to the signal ratio; also: potency is read from the fitted curve at half-maximal effect; as to activation: % of control where 0% means no effect). The following applies: HepG2 ARE-bla reporter, beta-lactamase FRET ratio, 16 h; series mostly up to 96 µM. The procedure, abridged:
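Compounds in DMSO are pinned onto HepG2 ARE-bla cells (2,000/well) that were preincubated 5 h; plates stay 16 h at 37 C, then beta-lactamase activity is detected with LiveBLAzer B/G substrate by fluorescence.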

Experiment [17] can be described thus: qHTS assay for environmental chemicals that activate the Aryl hydrocarbon Receptor (AhR) signaling pathway (AID 651777). Also: % of control where 0% means no effect; nearly all actives have a fitted effect of over 15% in size. The settings on record: 1A2-DRE human hepatoma cells, luciferase, 24 h; activation: stronger effect = higher value. The procedure, abridged:
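Stable CYP1A2 promoter/DRE-luciferase human hepatoma line treated 24 hr; One-Glo luminescence, 30 min RT.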

Experiment [18] has as its target Peroxisome proliferator-activated receptor alpha (Homo sapiens) (UniProt Q07869). Description: qHTS assay for small molecule agonists of the peroxisome proliferator-activated receptor alpha (PPARalpha) signaling pathway (AID 651778). Also: % of control where 0% means no effect. The settings on record: PathHunter PPARalpha complementation, chemiluminescence, 6 h; stronger effect = higher value. The gist of the method:
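Cells plated at 2,000/well and held overnight at 37 C, 5% CO2, then compound added by pin tool for 6 hr; after PathHunter detection reagent and 60 min at room temperature, chemiluminescence from enzyme complementation was read.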

Experiment [19] is described as follows: qHTS assay for small molecule agonists of the antioxidant response element (ARE) signaling pathway measured by Nrf2-dependant transcriptional activity (AID 720636; active = well fitted curve in the direction sought with a large enough effect in the repeat runs; an effect the other way counts as inactive or inconclusive;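 also: HepG2 cells with an ARE-driven luciferase reporter; % of control where 0% means no effect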). The settings on record: ARE-luc HepG2, Nrf2 luciferase reporter, 16 h; series mostly up to 92.4 µM. The gist of the method: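 Reporter gene assay, HepG2 ARE-luc: 16 hr compound, 37 C, 5% CO2; read-out luciferase luminescence.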

Experiment [20] in a line: qHTS assay for small molecule disruptors of the mitochondrial membrane potential - 5 hr assay (AID 651755; calls by dose curve; also: % is scaled to controls: 0 for no effect and ±100 for the full control effect; nearly all actives have a fitted effect of over 40% in size). The settings on record: JC-1-type ratio dye; series mostly up to 92.2 µM. The procedure, abridged:
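HepG2 cells, attached overnight at 37C, were exposed to compound or DMSO for 5 hr at 37C, 5% CO2. Mito-MPS dye was then added for 30 min, and fluorescence read at 490/535 nm (monomers) and 540/590 nm (aggregates).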

Thyroid hormone receptor beta (Homo sapiens), sequence (P10828 whole entry, looked up): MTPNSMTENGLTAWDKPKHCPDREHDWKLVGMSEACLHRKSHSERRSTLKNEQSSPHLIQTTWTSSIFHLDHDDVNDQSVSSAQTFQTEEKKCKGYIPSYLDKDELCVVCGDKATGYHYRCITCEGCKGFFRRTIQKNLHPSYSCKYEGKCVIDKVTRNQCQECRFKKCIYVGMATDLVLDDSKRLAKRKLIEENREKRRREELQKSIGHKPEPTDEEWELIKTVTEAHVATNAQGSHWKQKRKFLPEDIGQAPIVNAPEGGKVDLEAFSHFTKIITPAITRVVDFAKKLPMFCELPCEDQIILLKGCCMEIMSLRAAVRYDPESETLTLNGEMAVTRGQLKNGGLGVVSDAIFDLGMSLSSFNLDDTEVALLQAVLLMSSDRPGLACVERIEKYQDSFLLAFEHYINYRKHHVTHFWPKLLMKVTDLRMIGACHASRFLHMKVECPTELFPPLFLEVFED
Peroxisome proliferator-activated receptor alpha (Homo sapiens), sequence (Q07869 whole entry, looked up): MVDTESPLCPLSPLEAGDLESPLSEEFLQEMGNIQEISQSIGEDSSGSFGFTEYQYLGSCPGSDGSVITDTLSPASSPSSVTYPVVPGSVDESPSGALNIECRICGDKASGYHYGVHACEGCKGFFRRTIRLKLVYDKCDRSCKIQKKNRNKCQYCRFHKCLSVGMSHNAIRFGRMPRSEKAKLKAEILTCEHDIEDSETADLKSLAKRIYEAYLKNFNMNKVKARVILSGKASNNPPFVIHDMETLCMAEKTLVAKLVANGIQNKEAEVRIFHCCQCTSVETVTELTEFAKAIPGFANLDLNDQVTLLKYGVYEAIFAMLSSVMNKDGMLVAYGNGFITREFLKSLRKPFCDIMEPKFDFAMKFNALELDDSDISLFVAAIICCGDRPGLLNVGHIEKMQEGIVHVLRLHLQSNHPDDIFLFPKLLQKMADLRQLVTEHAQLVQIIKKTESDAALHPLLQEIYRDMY
Glucocorticoid receptor (Homo sapiens), sequence (P04150 whole entry, looked up): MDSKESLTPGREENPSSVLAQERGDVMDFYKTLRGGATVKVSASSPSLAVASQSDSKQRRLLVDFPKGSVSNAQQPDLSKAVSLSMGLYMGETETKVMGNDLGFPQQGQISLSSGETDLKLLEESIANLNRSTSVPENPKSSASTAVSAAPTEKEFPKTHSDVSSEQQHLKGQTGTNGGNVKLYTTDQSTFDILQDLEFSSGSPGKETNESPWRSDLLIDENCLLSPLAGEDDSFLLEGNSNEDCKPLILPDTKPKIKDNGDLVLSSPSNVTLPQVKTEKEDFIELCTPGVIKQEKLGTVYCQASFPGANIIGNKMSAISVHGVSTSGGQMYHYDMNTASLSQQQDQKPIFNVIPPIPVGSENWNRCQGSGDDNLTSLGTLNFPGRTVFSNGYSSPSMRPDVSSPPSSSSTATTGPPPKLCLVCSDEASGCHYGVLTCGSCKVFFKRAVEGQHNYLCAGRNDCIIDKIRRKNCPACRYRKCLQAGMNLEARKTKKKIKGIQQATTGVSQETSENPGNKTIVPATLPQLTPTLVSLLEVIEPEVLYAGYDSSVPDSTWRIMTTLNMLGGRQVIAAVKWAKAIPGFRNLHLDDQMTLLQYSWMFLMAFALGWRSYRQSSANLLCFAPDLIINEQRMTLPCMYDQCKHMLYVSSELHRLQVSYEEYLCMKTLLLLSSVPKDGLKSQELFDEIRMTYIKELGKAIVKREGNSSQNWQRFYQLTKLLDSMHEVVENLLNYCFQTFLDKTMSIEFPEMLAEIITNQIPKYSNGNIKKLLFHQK
Retinoic acid receptor RXR-alpha (Homo sapiens), sequence (P19793 whole entry, looked up): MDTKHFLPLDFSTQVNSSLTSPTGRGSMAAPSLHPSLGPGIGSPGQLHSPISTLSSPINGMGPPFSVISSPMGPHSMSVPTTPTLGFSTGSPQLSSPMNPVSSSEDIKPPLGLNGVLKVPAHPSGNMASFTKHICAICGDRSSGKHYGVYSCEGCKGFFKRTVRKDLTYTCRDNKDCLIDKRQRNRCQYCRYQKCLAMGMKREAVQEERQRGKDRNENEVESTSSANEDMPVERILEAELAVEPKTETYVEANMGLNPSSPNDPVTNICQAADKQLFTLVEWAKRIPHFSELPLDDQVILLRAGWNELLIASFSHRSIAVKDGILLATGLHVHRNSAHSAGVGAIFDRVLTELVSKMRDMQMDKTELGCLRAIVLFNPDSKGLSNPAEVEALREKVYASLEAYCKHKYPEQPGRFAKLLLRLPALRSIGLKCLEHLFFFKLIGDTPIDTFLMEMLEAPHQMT

Regarding `CCNc1nc(Cl)nc(NC(C)C)n1`, the Potency in experiment [1] is > 92 µM (inactive). For the same compound, the activity change, negative = cytotoxicity in [2] was -4.9% (inactive). The Potency entry in [3], in experiment [5], in experiment [6], in experiment [7], in experiment [8] and in experiment [9] was “inactive” throughout. In addition, the Potency result in experiment [10] and in [16] was “inactive” in each case. Further, the caspase-3 activation in experiment [4] is 0.071% (inactive). Besides, the activation in experiment [11] is -2.38% (inactive) and -6.25% (inactive); in [17], -0.785% (inactive) and 0.245% (inactive). Also, the outcome in experiment [12] and in experiment [19] was inactive. Also, the max response is 3.95% and -7.9% in experiment [13]; -16% (inactive) and 6.8% (inactive) in [14]; 3.27% (inactive) and 0.807% (inactive) in experiment [18]. Further, the activity change % (negative = inhibition) in experiment [15] is -11.1% (inactive) and -4.42% (inactive).
With `O=S1OCC2C(CO1)C1(Cl)C(Cl)=C(Cl)C2(Cl)C1(Cl)Cl` (configuration not stated), the Potency in [1] was > 92 µM (inactive); in experiment [6] it was 25.1 µM (active); in experiment [16], 66.8 µM (active). Further, the activity change, negative = cytotoxicity in [2] was -80.3% (active). For the same compound, the Potency entry in experiment [3] was “inactive”. The caspase-3 activation in [4] was 10.8% (inactive). Also, the activation was 7.98% (inactive) in experiment [11] and -0.06% (inactive) in experiment [17]. Further, the outcome in [12] and in experiment [19] was inactive. Also, the max response in experiment [13] is 1.46%; in [14], -29.4% (inactive). Moreover, the activity change % (negative = inhibition) in experiment [15] is -1.54% (inactive).
Turning to `COC(=O)NC(=S)Nc1ccccc1NC(=S)NC(=O)OC`, the Potency was > 92 µM (inactive) in [1] and 37.6 µM (active) in experiment [16]. The activity change, negative = cytotoxicity in [2] is -2.43% (inactive). Moreover, the Potency result in experiment [3], in [5], in experiment [6], in [7], in experiment [8] and in [9] was “inactive” in each case. For the same compound, the Potency entry in experiment [10] and in [20] was “inactive” throughout. The caspase-3 activation in [4] is 2.97% (inactive). The activation in [11] was 7.06% (inactive) and -4.28% (inactive); in experiment [17] it was 11.9% (inactive) and 4.33% (inactive). The result in experiment [12] and in [19] was inactive. Also, the max response in experiment [13] was 3.84% and -2.84%; in [14], -8.67% (inactive) and 3.08% (inactive); in [18], -4.83% (inactive) and -0.925% (inactive). The activity change % (negative = inhibition) in [15] is 1.37% (inactive) and 13.1% (inactive).
